Laboratory results from PubChem BioAssay.
Active and inactive are the calls of the source.

Assay: HepG2 liver cancer cell viability effects, profiling panel, resazurin fluorescence, 24 h, PK04 Diversity Set (AID 1172); further: test concentration not given here
Conditions: higher = more signal
`C=C(C(=O)CC[C@H](OC(=O)c1cccnc1)c1ccc(OCCO)cc1)C(C)C` showed a z-score of -0.688. For `CC(C)CNC(=O)[C@@]1(C)c2ccccc2C(=O)N(Cc2ccccc2)[C@H]1c1ccc(CO)cc1`, the z-score was 0.702. In the case of `CC(C)(C)OC(=O)CC[C@]1(C(=O)O)COC(c2ccc(OCCCO)cc2)=N1`, the z-score is reported as 0.265. With `COc1ccc([Si](C)(C)[C@@H]2[C@@H](CC(=O)N(CCO)Cc3ccccc3)O[C@]3(C(=O)N(Cc4ccc(N5CCOC5=O)cc4)c4ccccc43)[C@H]2C)cc1` the z-score was -1.12. In the case of `CCCCC=C[C@@H](NC(=O)CCc1ccccc1)c1ccccc1`, the z-score is reported as -1.61. For `C=C(/C(=C/C[C@@H](OC(=O)c1ccncc1)c1ccccc1OCCO)c1cnc2ccccc2c1)C(C)C`, the z-score was -1.11. In the case of `C=C(CCCC)/C(=C/C[C@@H](OC(=O)c1ccncc1)c1ccccc1OCCO)c1cc(C(=O)OC)ccc1OC`, the z-score is reported as -0.16. Work on `CC(C)N1C(=O)c2ccccc2[C@](C)(C(=O)O)[C@@H]1c1ccc(CO)cc1` yielded a z-score of 0.536. For `COC(=O)[C@@]1(Cc2ccc(OC)cc2)[C@H]2c3cc(C(=O)N(C)C)n(Cc4cc(C)n(C)n4)c3C[C@H]2CN1C(=O)c1ccccc1`, the z-score was -1.04.

Assay: basal S. cerevisiae growth modulation, no modifier, primary screen, OD600, strain BY4716, 24 h, basal condition (AID 1173)
Conditions: OD600, 24 h, higher = more signal, called active from +8 up or from −8 down
For `CN(C)C(=O)[C@@]1(CCS(=O)(=O)c2ccccc2)N=C(c2ccc(OCCCO)cc2)O[C@H]1c1ccccc1CN=[N+]=[N-]`, the z-score was -1.19 (inactive). With `Cc1ccc(S[C@]2(C(=O)NCc3ccccc3)CC(=O)N(C3Cc4ccccc4C3)[C@@H]2c2ccc(CO)cc2I)cc1` the z-score was -2.95 (inactive). For `C=C(C)[C@@H]1CC=C(C(O)C2C=CC3C(=O)N(C4CCCCC4)C(=O)C3N2Nc2ccc(OC)cc2)CC1` (stereo not given in full), the z-score was 0.702 (inactive). With `CC(C)(C)N1CC=CC23O[C@@H]4C=CCCOC(=O)C4[C@H]2C(=O)N(CCCO)[C@@H]3C1=O` (stereo not given in full) the z-score was -0.434 (inactive). With `CN(C)C(=O)[C@]1(Cc2ccccc2N=[N+]=[N-])N=C(c2ccc(OCCCO)cc2)O[C@@H]1c1ccccc1CN=[N+]=[N-]` the z-score was -1.93 (inactive). For `COC(=O)[C@@]1(Cc2ccc(OC)cc2)[C@H]2c3cc(C(=O)N4CCCC4)n(Cc4ccc(C)o4)c3C[C@H]2CN1C(=O)c1ccccc1`, the z-score was -8.36 (active). For `[N-]=[N+]=NCc1ccccc1C[C@]1(C(=O)NCCN2CCOCC2)N=C(c2ccc(OCCCO)cc2)O[C@H]1c1ccccc1`, the z-score was -2 (inactive). For `CCCCCCC#C[Si](O[C@H](c1ccccc1)c1cn(Cc2cccc(Cl)c2)nn1)(C(C)C)C(C)C`, the z-score was -0.419 (inactive). For `COCCOC(=O)N1C(=O)[C@@]2(c3cc(C#CC4(O)CCCCCC4)ccc31)[C@H](C(=O)N1CCN(c3ncccn3)CC1)[C@H]1C(=O)O[C@H](c3ccccc3)[C@H](c3ccccc3)N1[C@@H]2c1ccc(O)cc1`, the z-score was 1.04 (inactive). With `COc1ccc(C(=O)Nc2ccc3c(c2)[C@]2(O[C@@H](CCO)[C@H]([Si](C)(C)c4ccc(OC)cc4)[C@H]2C)C(=O)N3Cc2ccccc2)cc1` the z-score was -2.35 (inactive). With `COc1ccc([Si](C)(C)[C@@H]2[C@@H](CCO)O[C@]3(C(=O)N(Cc4ccccc4)c4ccc(N5CCCCC5=O)cc43)[C@H]2C)cc1` the z-score was 0.86 (inactive). In the case of `C#CCNS(=O)(=O)N(C)C`, the z-score is reported as -0.61 (inactive). For `COCCCNC(=O)[C@]1(CCS(=O)(=O)c2ccccc2)N=C(c2ccc(OCCCO)cc2)O[C@@H]1c1ccccc1`, the z-score was -0.324 (inactive). With `CC(=O)NCCCC[C@@H]1NC(=O)[C@@H]2C[C@H](C(=O)NCCCC[N+](C)(C)C)[C@H](c3cccc(OCCO)c3)N2C1=O` the z-score was 1.41 (inactive). In the case of `CCCC[C@@H](O)C1=C(COc2ccccc2)Cn2c(=O)n(-c3ccccc3)c(=O)n2[C@H]1CO`, the z-score is reported as -4 (inactive). In the case of `C=CCOC(=O)[C@H]1[C@@H]2C(=O)O[C@@H](c3ccccc3)[C@@H](c3ccccc3)N2[C@@H](c2ccc(OCCOC(=O)[C@H]3C[C@H]4C(=O)N[C@@H](CCCCN(C)C)C(=O)N4[C@H]3c3ccc(O)cc3)cc2)[C@]12C(=O)Nc1ccccc12`, the z-score is reported as -2.35 (inactive). For `C=CCNC(=O)[C@H]1[C@@H]2C(=O)O[C@@H](c3ccccc3)[C@@H](c3ccccc3)N2[C@@H](c2ccc(OCCO)cc2)[C@]12C(=O)N(C(=O)OCCOC)c1ccc(C#CC3=CCCCC3)cc12`, the z-score was 0.567 (inactive). With `COC(=O)[C@@]1(Cc2ccccc2)[C@H]2c3cc(C(=O)N4CCCC4)n(Cc4ccc(OC(F)(F)F)cc4)c3C[C@H]2CN1C(=O)c1ccccc1` the z-score was 1.61 (inactive). For `COc1ccc([Si](C)(C)[C@H]2[C@H](CCn3cc(CCO)nn3)O[C@@]3(C(=O)N(Cc4cccc(N5C(=O)c6cccc7cccc5c67)c4)c4ccccc43)[C@@H]2C)cc1`, the z-score was 0.425 (inactive). In the case of `COC(=O)[C@@]1(Cc2ccc(F)cc2)[C@H]2c3cc(C(=O)N4CCCC4)n(Cc4ccccc4)c3C[C@H]2CN1C(=O)c1ccccc1`, the z-score is reported as 1.38 (inactive). For `CCC[C@@H]1C[C@@]1(CCC)[C@@H](NC(=O)c1ccco1)c1ccc(Cl)cc1`, the z-score was 0.614 (inactive). With `C[C@@]1([C@@H](NC(=O)c2cccs2)c2ccc(-c3ccccc3)cc2)C[C@H]1C1CCCCC1` the z-score was 0.774 (inactive). With `O=C1O[C@H](c2ccccc2)[C@H](c2ccccc2)N2[C@H]1[C@@H](C(=O)N1CCN(c3ncccn3)CC1)[C@]1(C(=O)Nc3ccc(C#CCCO)cc31)[C@H]2c1ccccc1OCCO` the z-score was 0.687 (inactive). With `C=C(COC)C(=O)CC[C@H](OC(=O)c1ccccc1-c1ccccc1C(=O)O)c1ccc(CO)o1` the z-score was 0.624 (inactive). In the case of `COCC(=C=CC[C@@H](O)c1ccccc1OCCO)C[C@@H](O)c1ccccn1`, the z-score is reported as -1.42 (inactive). For `COC(=O)C(CC#Cc1ccc2c(c1)[C@]1(C(=O)N2)[C@H](c2ccc(OCCO)cc2)N2[C@H](c3ccccc3)[C@H](c3ccccc3)OC(=O)[C@H]2[C@@H]1C(=O)O)C(=O)OC`, the z-score was 0.156 (inactive). For `COCCCNC(=O)[C@]1(Cc2ccccc2CN=[N+]=[N-])N=C(c2ccc(OCCCO)cc2)O[C@@H]1c1ccccc1CN=[N+]=[N-]`, the z-score was 0.409 (inactive). With `C=C(C(=O)CC[C@H](OC(=O)c1cccnc1)c1ccc(OCCO)cc1)C(C)C` the z-score was -0.303 (inactive). With `CC(C)CNC(=O)[C@@]1(C)c2ccccc2C(=O)N(Cc2ccccc2)[C@H]1c1ccc(CO)cc1` the z-score was -0.11 (inactive). With `CC(C)(C)OC(=O)CC[C@]1(C(=O)O)COC(c2ccc(OCCCO)cc2)=N1` the z-score was 0.167 (inactive). In the case of `COc1ccc([Si](C)(C)[C@@H]2[C@@H](CC(=O)N(CCO)Cc3ccccc3)O[C@]3(C(=O)N(Cc4ccc(N5CCOC5=O)cc4)c4ccccc43)[C@H]2C)cc1`, the z-score is reported as 0.613 (inactive). In the case of `CCCCC=C[C@@H](NC(=O)CCc1ccccc1)c1ccccc1`, the z-score is reported as 0.927 (inactive). With `C=C(/C(=C/C[C@@H](OC(=O)c1ccncc1)c1ccccc1OCCO)c1cnc2ccccc2c1)C(C)C` the z-score was -18.3 (active). For `C=C(CCCC)/C(=C/C[C@@H](OC(=O)c1ccncc1)c1ccccc1OCCO)c1cc(C(=O)OC)ccc1OC`, the z-score was 0.0793 (inactive). With `CC(C)N1C(=O)c2ccccc2[C@](C)(C(=O)O)[C@@H]1c1ccc(CO)cc1` the z-score was -0.942 (inactive). With `COC(=O)[C@@]1(Cc2ccc(OC)cc2)[C@H]2c3cc(C(=O)N(C)C)n(Cc4cc(C)n(C)n4)c3C[C@H]2CN1C(=O)c1ccccc1` the z-score was 0.932 (inactive).
